Rows were chosen to be rich in hits. Some 3.5% of all compounds tested hit in one or more screens of this group.
FBW7 activator – activators of human E3 ligase FBW7 | Q969H0 | AlphaScreen FBW7–phospho-cyclin E peptide binding, activator screen | normalized activity (activation), % at 26.1 µM | hit rate 0.13% among 650,000; in the data active = normalized activity above about 1.9%;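 also: purified mutant Fbw7 with reduced substrate affinity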
Target sequence (Q969H0 whole entry, looked up): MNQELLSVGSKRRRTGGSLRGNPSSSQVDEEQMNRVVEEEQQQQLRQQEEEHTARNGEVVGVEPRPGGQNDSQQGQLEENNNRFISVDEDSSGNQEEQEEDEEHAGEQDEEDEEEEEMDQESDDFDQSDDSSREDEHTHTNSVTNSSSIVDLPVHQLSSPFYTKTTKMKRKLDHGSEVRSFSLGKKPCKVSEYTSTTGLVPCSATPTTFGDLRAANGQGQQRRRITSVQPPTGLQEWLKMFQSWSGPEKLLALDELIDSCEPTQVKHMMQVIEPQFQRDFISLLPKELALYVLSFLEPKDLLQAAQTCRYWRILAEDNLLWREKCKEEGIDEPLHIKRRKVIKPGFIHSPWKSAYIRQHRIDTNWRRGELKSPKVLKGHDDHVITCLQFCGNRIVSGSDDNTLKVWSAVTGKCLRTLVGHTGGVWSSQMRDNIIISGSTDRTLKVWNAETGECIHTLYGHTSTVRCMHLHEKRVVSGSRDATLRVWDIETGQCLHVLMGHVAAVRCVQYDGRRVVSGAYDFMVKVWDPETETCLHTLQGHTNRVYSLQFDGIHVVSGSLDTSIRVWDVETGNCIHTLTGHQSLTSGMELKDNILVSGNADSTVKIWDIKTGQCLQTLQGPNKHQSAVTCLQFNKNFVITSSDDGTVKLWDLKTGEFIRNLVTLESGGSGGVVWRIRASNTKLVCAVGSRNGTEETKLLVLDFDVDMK
TEAD-YAP block – TEAD-YAP interaction inhibition; HEK-TIYL cells, TEAD-Gal4/YAP UAS-luciferase luminescence; inhibition, % at 9.12 µM; hit rate 1.4% among 640,000; AID 1259422; in the data active = inhibition above about 32%;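 also: 0% = median of test compound wells and 100% = reference inhibitor wells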
MITF inh – human MITF inhibition, primary screen. inhibition, % at 2.6 µM. AlphaScreen MITF homodimerization, bead proximity signal. O75030. hit rate 0.91% among 650,000; in the data active = inhibition above about 50%;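 also: 0% = vehicle wells with protein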
GPR151 ag – human GPR151 activation. PathHunter beta-arrestin GPR151 cells, luminescence. activation, % at 11.2 µM. hit rate 1% among 650,000. AID 1508602; in the data active = activation above about 4.9%;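 also: 0% = median of compound wells and 100% = cells with positive control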
The depositor's hits bear a star.

What do the screens show for `CCOC(=O)C1=C(C)Nc2[nH]c(=O)[nH]c(=O)c2C1c1ccc(O)c(OC)c1` (centres undefined)?
FBW7 activator: 0; TEAD-YAP block: 2; MITF inh: 10; GPR151 ag: 0

Results for Cc1ncn(-c2ccc(Nc3cc(-c4cccc(N5CCOCC5)c4)ccn3)cc2)n1 ?
FBW7 activator: 0; TEAD-YAP block: -11; MITF inh: -12; GPR151 ag: 1

How did CC(C)n1cnc2c(NC3CCN(Cc4ccccc4)CC3)nc(-c3ccc(C(N)=O)cc3)nc21 do in these assays?
FBW7 activator: 0; TEAD-YAP block: 92*; MITF inh: -8; GPR151 ag: -2

What do the screens show for `CCC(Oc1ccccc1)C(=O)O/N=C(\N)c1ccc(OC)cc1` (centres undefined)?
FBW7 activator: 0; TEAD-YAP block: -8; MITF inh: 4; GPR151 ag: 0

What do the screens show for `COc1ccccc1OCCOc1ccc(C=O)cc1`?
FBW7 activator: 0; TEAD-YAP block: -2; MITF inh: 6; GPR151 ag: -1

Results for COc1ccc(NC(=S)/N=C(\N)N2CCN(Cc3ccccc3)CC2)cc1 ?
FBW7 activator: 0; TEAD-YAP block: 10; MITF inh: 14; GPR151 ag: -1

What do the screens show for `COc1ccc(C2=CC(c3ccccc3F)n3c(nc4ccccc43)N2)cc1` (centres undefined)?
FBW7 activator: 0; TEAD-YAP block: 35*; MITF inh: 4; GPR151 ag: -6

Results for Cc1ccc(NC(=O)c2ccc(Nc3nc(-c4ccccc4)c4cc(C)ccc4n3)cc2)cc1 ?
FBW7 activator: 0; TEAD-YAP block: -3; MITF inh: 4; GPR151 ag: 1

What do the screens show for `Cc1cc(C(=O)COC(=O)c2cccc(N(C)C)c2)c(C)n1CC1CCCO1` (centres undefined)?
FBW7 activator: 0; TEAD-YAP block: 38*; MITF inh: 20; GPR151 ag: 0

How did Cc1cc(/C=C2/NC(=O)NC2=O)c(C)n1-c1cccc(C(F)(F)F)c1 do in these assays?
FBW7 activator: 0; TEAD-YAP block: -6; MITF inh: 1; GPR151 ag: 2

What do the screens show for `CCOC(=O)c1cnn(-c2nc3ccccc3[nH]2)c1N`?
FBW7 activator: 0; TEAD-YAP block: 42*; MITF inh: 16; GPR151 ag: -6

What do the screens show for `Fc1cc(-c2ccnc(Nc3ccc(-n4cnc(C(F)(F)F)n4)cc3)n2)cc(N2CCNCC2)c1`?
FBW7 activator: 1; TEAD-YAP block: 39*; MITF inh: 9; GPR151 ag: 1

What do the screens show for `Cc1nc2cc(NC(=O)c3ccc(NC(N)=O)cc3)ccc2n1-c1ccccc1`?
FBW7 activator: 0; TEAD-YAP block: -1; MITF inh: 11; GPR151 ag: 3

How did O=C(O)COc1ccc(N2C(=O)c3ccc(Oc4ccc([N+](=O)[O-])cc4)cc3C2=O)cc1 do in these assays?
FBW7 activator: 0; TEAD-YAP block: 5; MITF inh: -22; GPR151 ag: 2

Results for Cc1cc2c(s1)c1cnn(CCc3ccccc3)c(=O)c1n2C ?
FBW7 activator: 0; TEAD-YAP block: 11; MITF inh: 11; GPR151 ag: 0

Results for COc1ccc(N2C(N)=C(C#N)C(c3ccc(F)cc3)C3=C2CCCC3=O)cc1 (centres undefined) ?
FBW7 activator: 0; TEAD-YAP block: 51*; MITF inh: 6; GPR151 ag: -2

Results for COc1ccc(-c2nc(Nc3ccccc3OC)sc2CC(=O)O)cc1 ?
FBW7 activator: 0; TEAD-YAP block: 51*; MITF inh: 8; GPR151 ag: 2

How did CCCOC(=O)c1c(N)sc2c1CCC(C)C2 (centres undefined) do in these assays?
FBW7 activator: 0; TEAD-YAP block: -9; MITF inh: 1; GPR151 ag: 1

How did Cc1cccc(-n2ncc3c(Nc4cc(C)ccc4C)ncnc32)c1 do in these assays?
FBW7 activator: 0; TEAD-YAP block: 45*; MITF inh: -5; GPR151 ag: -2

Results for S=c1[nH]ncn1/N=C/c1ccc(N2CCOCC2)cc1 ?
FBW7 activator: 1; TEAD-YAP block: 73*; MITF inh: 16; GPR151 ag: -2

Results for O=C(Cn1c2ccccc2c(=O)c2ccccc21)N/N=C/c1ccccc1O ?
FBW7 activator: 0; TEAD-YAP block: 45*; MITF inh: 15; GPR151 ag: 1

How did CSc1cccc(N2C(=O)CN(Cc3ccccc3)C2=S)c1 do in these assays?
FBW7 activator: 0; TEAD-YAP block: 10; MITF inh: 11; GPR151 ag: -1

What do the screens show for `Cc1ccc(N2C(=O)c3cccc(N)c3C2=O)c(C)c1`?
FBW7 activator: 0; TEAD-YAP block: 33*; MITF inh: -7; GPR151 ag: 1

How did CCOc1cccc(/C=N/NC(=S)Nc2ccccc2[N+](=O)[O-])c1O do in these assays?
FBW7 activator: 0; TEAD-YAP block: 71*; MITF inh: 12; GPR151 ag: 3

What do the screens show for `Cc1ccnc(NC(=O)c2ccccc2Cl)c1`?
FBW7 activator: 1; TEAD-YAP block: 35*; MITF inh: 13; GPR151 ag: -5

How did c1ccc(-n2cnc3c(Nc4ccc(N5CCOCC5)cc4)nc(Nc4ccccn4)nc32)cc1 do in these assays?
FBW7 activator: 0; TEAD-YAP block: 58*; MITF inh: 2; GPR151 ag: 0

How did c1cc2c(cc1Nc1nc(N3CCCCC3)nc(N3CCCCC3)n1)OCO2 do in these assays?
FBW7 activator: 2.2*; TEAD-YAP block: -5; MITF inh: 1; GPR151 ag: -2

What do the screens show for `O=C(N/N=C/c1cccc(O)c1)c1n[nH]c2c1CCC2`?
FBW7 activator: 0; TEAD-YAP block: 46*; MITF inh: 11; GPR151 ag: -6

What do the screens show for `c1cc(-c2ccc3cnc(Nc4ccc(-n5cnc(N6CCOCC6)n5)cc4)nc3c2)co1`?
FBW7 activator: 0; TEAD-YAP block: -1; MITF inh: 37; GPR151 ag: 2

What do the screens show for `COC(=O)c1ccc2nc(-c3ccc(F)cc3)cn2c1`?
FBW7 activator: 0; TEAD-YAP block: 42*; MITF inh: 3; GPR151 ag: -9

How did O=C(NCCc1ccc(O)cc1)c1cccc(Nc2nccc3ccccc23)n1 do in these assays?
FBW7 activator: 0; TEAD-YAP block: -16; MITF inh: -5; GPR151 ag: -1

Results for COc1cccc(C(=O)Nc2ccccc2C(=O)Nc2ccccc2OC)c1 ?
FBW7 activator: 0; TEAD-YAP block: 43*; MITF inh: 0; GPR151 ag: 1

How did CCN(CC)c1ncnc2c1cnn2-c1cccc(C)c1 do in these assays?
FBW7 activator: 0; TEAD-YAP block: 60*; MITF inh: 4; GPR151 ag: 1

What do the screens show for `CC(C)(C)CC(=O)N1CCc2cc(-c3csc(NC(=O)c4cccnc4)n3)ccc21`?
FBW7 activator: 0; TEAD-YAP block: 36*; MITF inh: 2; GPR151 ag: 0

Results for Cc1ccc(-c2cc(C(=O)N/N=C/c3cc(Br)ccc3O)n[nH]2)o1 ?
FBW7 activator: 0; TEAD-YAP block: 45*; MITF inh: 27; GPR151 ag: 2

What do the screens show for `COc1ccc(-c2nc(N)oc2-c2ccc(OC)cc2)cc1`?
FBW7 activator: 0; TEAD-YAP block: -2; MITF inh: 0; GPR151 ag: 1

Results for O=c1oc2ccccc2cc1-c1nnc(-c2cccnc2)o1 ?
FBW7 activator: 0; TEAD-YAP block: -12; MITF inh: -6; GPR151 ag: 0

How did COc1cccc(/C=N/NC(=O)c2ccn(C)n2)c1O do in these assays?
FBW7 activator: 0; TEAD-YAP block: -30; MITF inh: 9; GPR151 ag: -1

Screens (PubChem)
